HTR5A inv ag = HTR5A inverse agonism, opioid heterodimer counter-screen; 0.083% of 340,000 active; AID 504634; inhibition, % at 9.3 µM; HTR5A cell line, luminescence; in the data active = inhibition mostly above about 23%, no sharp cut-off; inactive = mostly below about 18%;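 also: 0% = cells with DMSO and 100% = no-cell wells with DMSO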
Target sequence (P47898 whole entry, looked up): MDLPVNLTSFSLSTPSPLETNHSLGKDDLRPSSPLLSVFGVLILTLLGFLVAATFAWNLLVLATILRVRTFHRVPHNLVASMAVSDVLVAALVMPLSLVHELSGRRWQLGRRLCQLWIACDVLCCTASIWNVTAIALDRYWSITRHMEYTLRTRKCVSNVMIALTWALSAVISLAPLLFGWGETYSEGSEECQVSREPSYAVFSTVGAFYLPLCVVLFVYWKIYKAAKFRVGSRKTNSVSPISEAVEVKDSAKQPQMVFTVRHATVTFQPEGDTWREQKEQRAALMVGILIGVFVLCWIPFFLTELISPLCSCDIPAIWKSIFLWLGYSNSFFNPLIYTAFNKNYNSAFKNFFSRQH
MOR-DOR ag-1 = OPRM1-OPRD1 heterodimerization agonism. P35372+P41143. cells, luminescence. activation, % at 9.3 µM. 0.3% of 340,000 active. AID 504326;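 also: 0% = vehicle-treated cells and 100% = reference agonist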
HTR5A ag ctr = HTR5A agonism, opioid heterodimer counter-screen; HTR5A agonist assay, luminescence, cell-based; P47898; AID 504692; activation, % at 9.3 µM; 0.61% of 340,000 active; in the data active = activation mostly above about 9.5%, no sharp cut-off; inactive = mostly below about 7.6%;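 also: 0% = cells with vehicle only and 100% = reference agonist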
OPRM1-OPRD1 inv = mu-delta opioid heterodimer inverse agonism; P35372+P41143; cell-based MOR-DOR heterodimer luminescence; inhibition, % at 9.3 µM; 0.21% of 340,000 active; in the data active = inhibition above about 22%, passing the limit was not always enough;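 also: 0% = cells with DMSO and 100% = wells without cells with DMSO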
MOR-DOR ag-2 = counter-screen for HTR5A agonists: OPRM1-OPRD1 heterodimerization agonism. activation, % at 9.3 µM. shares compounds with HTR5A ag ctr. 13% of 800 active. U2OS counter-screen cells, complementation luminescence, 3 h
HTR5A ag confirm = confirmation of human HTR5A agonists; shares compounds with HTR5A ag ctr; HTR5A agonist cell assay, luminescence; activation, % at 9.3 µM; 17% of 800 active; AID 504915; in the data active = activation above about 17%;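 also: 0% = cells with vehicle only and 100% = full reference agonist response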
Numbers without * were called inactive; x = not tested or not shown. Hits are enriched below; roughly 1.1% of the tested compounds scored in any of these assays. Rule as the data show it, unless noted: active = activation above about 18%; inactive = the rest.

SMILES	HTR5A inv ag	MOR-DOR ag-1	HTR5A ag ctr	OPRM1-OPRD1 inv	MOR-DOR ag-2	HTR5A ag confirm
CC(=O)NC(=S)Nc1ccc(NC(=O)COc2ccc(Cl)cc2Cl)cc1	-33	8	27*	-52	0	-3
COc1ccc(Cl)cc1N(CC(=O)NCCSc1ccccn1)S(=O)(=O)c1ccccc1	-49	1	16*	-8	1	18*
O=C(O)c1cn(-c2ccccc2)nc1-c1ccc(Cl)cc1	0	-1	2	7	x	x
CCOC(=O)N1CCN(S(=O)(=O)c2ccc(Br)s2)CC1	12	0	-1	1	x	x
CC(C)CNS(=O)(=O)c1cc(C(=O)OCC(=O)c2ccc3c(c2)OCCO3)c(Cl)cc1Cl	-7	0	2	2	x	x
CC1(C)Cc2c(C#N)c(SCCC#N)nc(N3CCOCC3)c2CS1	-8	0	15*	1	1	3
COc1ccc(Cn2c(N)c(S(=O)(=O)c3cccs3)c3nc4ccccc4nc32)cc1	-5	3	15*	-13	3	3
O=C(CSc1ccc2ccccc2n1)c1ccc2c(c1)OCO2	-121	0	40*	-1	5	53*
COc1cc(NC(=O)COc2ccccc2[N+](=O)[O-])ccc1NC(=O)c1cccs1	-42	9	16*	-50	7	9
NS(=O)(=O)c1ccc(NC(=O)Cn2ncc3c2-c2ccccc2OC3)cc1	-57	5	19*	-28	0	4
COc1ccc(C(=O)Nc2ccc(S(=O)(=O)N3CCc4ccccc43)cc2)cc1	-6	3	2	-16	x	x
COc1cc(/C=C2\SC(=S)N(C(C(=O)O)c3ccccc3)C2=O)ccc1O (stereo not drawn)	20	-3	-7	17	x	x
O=C(c1ccc(-c2ccc([N+](=O)[O-])cc2Cl)o1)N1CCOCC1	-12	-4	1	18	x	x
CCCOc1ccc(N2C(=O)C3C(C(C)C)NC4(C(=O)c5ccccc5C4=O)C3C2=O)cc1 (stereo not drawn)	-6	-3	1	13	x	x
c1ccc(CCNC2=NCCCS2)cc1	-54	-2	20*	13	2	0
O=S(=O)(c1ccc(SCc2ccccc2)nc1)N1CCCC1	7	4	-3	-15	x	x
Cc1cccc(NC(=O)N2CCC(NC(=O)C3CCCCC3)CC2)c1	-47	-2	17*	9	0	1
CC(Oc1cccc(F)c1)C(=O)Nc1ccc(N2CCOCC2)cc1 (stereo not drawn)	-48	0	17*	1	1	0
COc1cc(-c2nc3ccc(C)cn3c2Nc2ccc3c(c2)OCCO3)ccc1O	-108	2	43*	-13	3	39*
Cc1nc(NC(=O)c2ccc(Br)o2)ccc1Br	-27	2	11	-8	x	x
COc1cc(CNCCc2ccccc2)cc(Br)c1OCC(=O)Nc1ccccc1C	-45	10	18*	-54	11	10
O=C(c1ccc(Cl)c(S(=O)(=O)N2CCCC2)c1)N1CCN(c2ncccn2)CC1	-55	-3	20*	17	2	0
COc1ccc(NC(=O)CCOc2ccccc2F)cc1S(=O)(=O)N1CCCCC1	1	0	0	1	x	x
CCOC(=O)c1cc2sc(C)cc2n1CC(=O)NCc1ccc(F)cc1	-22	8	20*	-47	3	5
Cc1ccc(S(=O)(=O)N/N=C\C=C\c2ccccc2)cc1	-74	2	38*	-12	1	4
SMILES	HTR5A inv ag	MOR-DOR ag-1	HTR5A ag ctr	OPRM1-OPRD1 inv	MOR-DOR ag-2	HTR5A ag confirm
O=C(CSc1nc(O)cc(=O)[nH]1)C1CC1	-9	-1	3	3	x	x
O=C(CNc1cccc(C(F)(F)F)c1)Nc1cccc(S(=O)(=O)N2CCCC2)c1	-47	3	19*	-13	5	14
O=C(CCS(=O)(=O)c1ccccc1)N1CCOCC1	4	-3	-1	13	x	x
CCOc1ccc(NC(=O)C2CCC(CNc3c(N4CCCCC4)c(=O)c3=O)CC2)cc1 (stereo not drawn)	-3	-2	1	12	x	x
CCCCCCOc1ccc(NC(=O)CC2C(=O)N(CC)C(=S)N2Cc2ccco2)cc1 (stereo not drawn)	-34	3	15*	-16	-1	-9
CCCn1c(N)c(C(=O)CSc2nc3ccccc3c(=O)n2Cc2ccccc2)c(=O)[nH]c1=O	-12	-1	-4	6	x	x
